The whole screen tested about 63,000 compounds, of which about 1,100 (1.7%) were called active. For the sample, actives were picked, then their nearest neighbours and some compounds at random. Measured potencies and affinities stand elsewhere. Unmarked numbers belong to inactive results.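 The calls were made as follows: active = compounds whose percent cytotoxicity in the single-dose primary screen, scaled between solvent and toxic-drug controls, exceeds 50; inactive = the rest.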

A short description of this assay: cytotoxicity in KRAS-transformed pancreatic duct cells, primary screen, cell-based, fluorescence, HTS (AID 431).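 Also: 0% = DMSO solvent wells and 100% = doxorubicin-treated wells.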 The settings on record: HPDE-C7K KRASV12 cells, Alamar Blue viability, 48 h; at 10 µM; hits give high values. For orientation: Resazurin is reduced to fluorescent resorufin, in cell work by metabolically active cells.
Consider `CN(C)c1ccc(/C=[N+](\[O-])C2SC(=S)N(C)C2(C)C)cc1` (configuration not stated), for which the cytotoxicity is -16.8%. The figure for `CCn1c(SCC(=O)NCc2cccs2)nnc1-c1ccncc1` is -3.4%; for `CCCCc1ccc(NC(=O)CSC2=C(C#N)C(c3ccco3)C3=C(CCCC3=O)N2)cc1` (configuration not stated) it is 79.6% (active); for `COCCNC(=O)c1c(N)n(-c2cccc(C)c2)c2nc3ccccc3nc12` it is 26.4%. The figure for `COc1ccc(/C=N/n2cc(-c3ccccc3)nc2N)cc1` is 70.8% (active); for `CCC(c1nnnn1C1CCCCC1)N(Cc1ccco1)Cc1cc2ccc(OC)cc2[nH]c1=O` (configuration not stated) it is 64.5% (active); for `CCSc1nnc(NC(=O)C(C)(C(F)(F)F)C(F)(F)F)s1` it is -1.2%. The figure for `Cn1c(=O)c2c(nc(CN3CCN(C(=O)c4ccco4)CC3)n2CCc2ccccc2)n(C)c1=O` is -4.3%; for `COc1cc2c(cc1OC)C(/C(C#N)=N\O)=NC(C)(C)C2` it is 7%. With `CCC(=O)Nc1cc(NC(=O)CSc2ncc(-c3ccc(F)cc3)n2Cc2ccco2)ccc1C`, the cytotoxicity was 3.3%. The figure for `Nc1nc(-c2ccccc2Br)cs1` is 15.5%. The figure for `Cc1ccc(CNC(=O)C2C3C=CC(C3)C2C(=O)O)cc1` (configuration not stated) is 1.9%; for `CCc1ccc(Cn2nnc(C(=O)Nc3cccc(C)c3)c2N)cc1` it is -0.7%. The figure for `CCOC(=O)c1[nH]c(C)c(C(=O)c2cc(F)ccc2F)c1C` is 70.6% (active); for `O=C(O)c1ccc(N2CCCCC2)cc1` it is -1.2%.

`N#C/C(=C\c1ccc(O)c(O)c1)C(=O)NCCCc1ccccc1`: the cytotoxicity is 54.7% (active). The figure for `CCc1ccccc1S(=O)(=O)Cc1ccc(C(=O)NCC2CCCO2)o1` (configuration not stated) is -0.8%. The figure for `CN1CCCC(OC(=O)c2cc(Cl)ccc2Cl)C1` (configuration not stated) is -23.9%; for `Cn1nnnc1SCCNCc1cccc2ccccc12` it is -3%. The figure for `COc1ccc(CCN(Cc2cc3cc4c(cc3[nH]c2=O)OCO4)C(C)=O)cc1OC` is -1.5%.

In the case of `CSc1cccc(NC(=O)CSc2nc3ccccc3o2)c1`, the cytotoxicity was -18.9%. The figure for `COC(=O)CN(c1cc(C(F)(F)F)ccc1Cl)S(C)(=O)=O` is -0.9%; for `COc1ccc(C(=O)c2c[nH]c3ccccc23)cc1` it is 15.5%; for `C=C(C)COc1ccc(-c2nc(N)ncc2Oc2ccccc2OCC)c(O)c1` it is 18.1%. The figure for `COC(=O)CSc1nnc(SCc2ccccc2)s1` is -19.9%; for `O=C(O)c1ccc(CN2C(=O)CSC2=S)cc1` it is -5.7%. The figure for `COC(=O)c1sccc1NC(=O)c1ccncc1` is 5.9%. Take `CC(=O)C1=C(C)NC(SCC(=O)c2ccc(F)cc2)=C(C#N)C1c1ccco1` (configuration not stated): the cytotoxicity was 90.5% (active).

As to `CC1=C(C(=O)OCC2CCCO2)C(c2ccncc2)C2=C(CCCC2=O)N1` (configuration not stated), the cytotoxicity is -3.4%. For `CC1(C)CC(=O)c2cnn(-c3nc4ccccc4[nH]3)c2C1`, the cytotoxicity was -19%. The figure for `COc1ccc(C2CC(=O)c3cnc(N4CCN(Cc5ccccc5)CC4)nc3C2)cc1` (configuration not stated) is 4.1%; for `O=C(NCCCc1ccccc1)c1ccccc1O` it is -6.1%. For `c1ccc2c(c1)oc1c(Nc3ccc4c(c3)OCO4)ncnc12`, the cytotoxicity was -23.6%. For the molecule `O=C(CN1CCCC1)N1c2ccccc2Sc2ccccc21`, the cytotoxicity was -4.5%. The figure for `COc1ccc2c(c1OC)C(=O)N1c3ccccc3C(=O)N(c3ccccc3F)C21` (configuration not stated) is 53.2% (active); for `N#C/C(=C\c1ccc(O)c(O)c1)S(=O)(=O)c1ccccc1` it is 5.4%. The figure for `CCOC(=O)c1ccc(CNC(=O)c2cc3cccc(OC)c3oc2=O)o1` is -2.4%; for `Cn1c(N2CCC(C(N)=O)CC2)nc2c1c(=O)n(Cc1ccc(Cl)cc1)c(=O)n2C` it is 16.9%. The figure for `Cc1ccc2c(c1)[nH]c1c(N3CCN(Cc4ccc5c(c4)OCO5)CC3)ncnc12` is 9.5%; for `CCOC(=O)c1c(N)sc(=S)c2c1CCC2` it is 10.6%. As for `CCCn1c(C)nc2c(c1=O)c1nc3ccccc3nc1n2CCC1=CCCCC1`, the cytotoxicity was 16.1%.

In the case of `O=C(c1c(Cl)nc2sccn12)N(C(=O)c1c(Cl)nc2sccn12)c1ccc(Cl)cn1`, the cytotoxicity was 16%. The figure for `Cc1nc2c(c(=O)n1CCC1=CCCCC1)c1nc3ccccc3nc1n2/N=C/c1ccco1` is 63.1% (active); for `O=C(CNCCC1=CCCCC1)Nc1ccccc1N1CCCCC1` it is 74.2% (active). The figure for `Cc1cc(NC(=O)c2ccc(Cn3nc(C)c(Br)c3C)o2)no1` is 6.8%; for `COc1ccc(C2C(C(C)=O)=C(O)C(=O)N2C)c(OC)c1` (configuration not stated) it is 18.5%; for `Cc1cccc(N2CCN(C(=O)c3ccncc3)CC2C)c1` (configuration not stated) it is 7.3%.

`COC(=O)/C=C1\NCCSC1=O`: the cytotoxicity was 35.9%. The figure for `CC1CC(C)CN(C(=O)CCCn2c(=S)[nH]c3ccccc3c2=O)C1` (configuration not stated) is -3.1%; for `COc1ccc(C(C(=O)NC(C)(C)C)N(Cc2ccco2)C(=O)CCC(=O)Nc2cc(C)on2)cc1` (configuration not stated) it is -10%; for `CCOc1ccc(CN2C(=O)CCC2(C)C(=O)NCc2cccnc2)cc1` (configuration not stated) it is 6.9%. The figure for `CCn1c(=O)c(C(=O)NCCCO)c(O)c2ccccc21` is 70.7% (active). The figure for `CCn1c(SCC(=O)Nc2ccc(S(N)(=O)=O)cc2)nnc1-c1cccc(OC)c1` is 6.1%; for `CC(=O)c1sc(NC(=O)c2ccc(Cn3cc(Br)cn3)o2)nc1C` it is 1.1%. Take `NC1=NC(c2ccc(Cl)cc2)n2c(nc3ccccc32)N1` (configuration not stated): the cytotoxicity was -23.5%. The figure for `Oc1ccc(CNc2ccccc2F)c2cccnc12` is 5.5%; for `Cn1c(SCc2cc(=O)n3cc(Br)ccc3n2)nnc1C1COc2ccccc2O1` (configuration not stated) it is -2.9%. In the case of `Cc1cc(C)cc(NC(=O)CSc2nc3c(c(=O)n2C)SC(C)C3)c1` (configuration not stated), the cytotoxicity was -5.2%.

As to `CC(=O)NCc1nc2ccccc2n1Cc1ccccc1C`, the cytotoxicity was -2.6%.

Turning to `COc1ccc(C(=O)CN2C(=O)NC3(CCCc4ccccc43)C2=O)cc1OC` (configuration not stated), the cytotoxicity is 3.3%. As to `Fc1cccc(Cl)c1Cn1nnc(-c2ccc3c(c2)OCO3)n1`, the cytotoxicity was -3.6%. For `COc1ccc(-c2cnc(SCC(=O)Nc3ccc4c(c3)OCO4)n2Cc2ccco2)cc1`, the cytotoxicity was 18.8%.

Source of the values: PubChem BioAssay AID431 (Sanford-Burnham Center for Chemical Genomics, 2006).
